# Data published in PMC7862700, “An all-to-all approach to the identification of sequence-specific readers for epigenetic DNA modifications on cytosine”.
# Assays:
# Test in all cases: DAPPL (digital affinity profiling via proximity ligation, sequencing); 10 mM Tris-HCl pH 7.5, 50 mM NaCl, 1 mM DTT, 4% glycerol, room temperature, 30 min; GST-TFs on glutathione beads, 16-mer random dsDNA library, 0.1% formaldehyde crosslink after washing; high values mean tight binding
# FEV = biological target: T1, FEV (Homo sapiens, UniProt Q99581 1-238); details: protein: recombinant; tags: N-terminal GST; dsDNA, one strand shown
# T1 sequence: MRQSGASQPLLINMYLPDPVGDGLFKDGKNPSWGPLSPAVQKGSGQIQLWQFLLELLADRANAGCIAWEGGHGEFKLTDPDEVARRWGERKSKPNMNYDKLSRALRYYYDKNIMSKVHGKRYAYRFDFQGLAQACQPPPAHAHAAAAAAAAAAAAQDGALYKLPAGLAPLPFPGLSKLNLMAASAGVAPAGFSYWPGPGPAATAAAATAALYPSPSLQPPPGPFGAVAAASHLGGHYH
# How it was run: (§1)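 Yeast served to express human transcription factors as GST fusions, which were then captured on glutathione beads and labelled with DNA barcodes. Pooled with a tag-only sample, they were incubated with 200 nmole of a 16-mer random double-stranded DNA library for 30 min at room temperature in Tris/NaCl/DTT/glycerol buffer, washed, crosslinked with 0.1% formaldehyde, ligated by proximity, amplified by PCR and sequenced. Dividing each hexamer's read frequency for a factor by its frequency for the tag-only sample gives the binding signal.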
# ETV5 = ETV5 (Homo sapiens, UniProt P41161 1-510); details: protein: recombinant; tags: N-terminal GST; dsDNA, one strand shown
# How it was run: as §1
# HSF1 = HSF1 (Homo sapiens, UniProt Q00613 1-529); details: protein: recombinant; tags: N-terminal GST; chain copies: 3; dsDNA, one strand shown
# How it was run: as §1
# SPIC = biological target: T2, SPIC (Homo sapiens, UniProt Q8N5J4 1-248); details: protein: recombinant; tags: N-terminal GST; dsDNA, one strand shown
# T2 sequence: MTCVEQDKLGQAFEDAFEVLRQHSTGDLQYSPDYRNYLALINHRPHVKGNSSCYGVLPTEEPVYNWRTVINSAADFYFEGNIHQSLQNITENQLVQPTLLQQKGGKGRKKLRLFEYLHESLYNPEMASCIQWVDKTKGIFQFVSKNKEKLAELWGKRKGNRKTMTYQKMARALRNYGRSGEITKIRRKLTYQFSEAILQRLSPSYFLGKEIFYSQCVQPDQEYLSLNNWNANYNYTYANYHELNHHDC
# How it was run: as §1
# ELF4 = ELF4 (Homo sapiens, UniProt Q99607 1-663); details: protein: recombinant; tags: N-terminal GST; dsDNA, one strand shown
# How it was run: as §1
# ELK4 = biological target: T3, ELK4 (Homo sapiens, UniProt P28324-2 1-405); details: protein: recombinant; tags: N-terminal GST; dsDNA, one strand shown
# T3 sequence: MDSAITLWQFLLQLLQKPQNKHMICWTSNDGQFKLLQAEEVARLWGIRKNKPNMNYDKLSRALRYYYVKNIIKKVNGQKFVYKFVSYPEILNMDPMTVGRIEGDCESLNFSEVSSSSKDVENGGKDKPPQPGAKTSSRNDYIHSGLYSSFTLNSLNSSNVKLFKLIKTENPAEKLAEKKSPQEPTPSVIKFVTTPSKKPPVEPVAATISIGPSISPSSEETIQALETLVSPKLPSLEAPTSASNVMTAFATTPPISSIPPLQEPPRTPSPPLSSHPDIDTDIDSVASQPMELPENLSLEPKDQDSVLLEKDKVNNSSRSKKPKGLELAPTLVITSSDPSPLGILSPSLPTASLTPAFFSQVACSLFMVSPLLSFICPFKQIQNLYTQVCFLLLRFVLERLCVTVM
# How it was run: as §1
# ETV2 = biological target: T4, ETV2 (Homo sapiens, UniProt O00321 1-342); details: protein: recombinant; tags: N-terminal GST; dsDNA, one strand shown
# T4 sequence: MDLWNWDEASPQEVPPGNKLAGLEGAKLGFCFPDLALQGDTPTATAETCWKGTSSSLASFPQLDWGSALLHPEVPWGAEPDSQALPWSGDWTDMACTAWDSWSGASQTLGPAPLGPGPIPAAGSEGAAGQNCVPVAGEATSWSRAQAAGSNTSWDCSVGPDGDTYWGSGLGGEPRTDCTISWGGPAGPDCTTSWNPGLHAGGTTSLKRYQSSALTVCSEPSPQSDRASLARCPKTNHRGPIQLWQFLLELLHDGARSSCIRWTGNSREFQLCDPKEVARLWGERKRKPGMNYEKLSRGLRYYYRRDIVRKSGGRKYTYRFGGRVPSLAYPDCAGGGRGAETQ
# How it was run: as §1
# ELF3 = biological target: T5, ELF3 (Homo sapiens, UniProt P78545 1-371); details: protein: recombinant; tags: N-terminal GST; dsDNA, one strand shown
# T5 sequence: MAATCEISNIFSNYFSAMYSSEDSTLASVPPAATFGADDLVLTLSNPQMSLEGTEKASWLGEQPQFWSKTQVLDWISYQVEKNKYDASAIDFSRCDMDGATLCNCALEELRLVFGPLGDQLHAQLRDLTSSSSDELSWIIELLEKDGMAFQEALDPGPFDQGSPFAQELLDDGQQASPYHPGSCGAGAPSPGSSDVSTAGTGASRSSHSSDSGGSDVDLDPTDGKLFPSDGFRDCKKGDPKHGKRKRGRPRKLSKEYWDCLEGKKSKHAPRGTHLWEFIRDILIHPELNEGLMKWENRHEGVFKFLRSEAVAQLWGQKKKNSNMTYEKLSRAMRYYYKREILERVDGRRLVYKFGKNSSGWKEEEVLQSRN
# How it was run: as §1
# CRX = CRX (Homo sapiens, UniProt O43186 1-299); details: protein: recombinant; tags: N-terminal GST; dsDNA, one strand shown
# How it was run: as §1
# ETV1 = ETV1 (Homo sapiens, UniProt P50549 1-477); details: protein: recombinant; tags: N-terminal GST; dsDNA, one strand shown
# How it was run: as §1
# CRX, sequence (O43186 whole entry): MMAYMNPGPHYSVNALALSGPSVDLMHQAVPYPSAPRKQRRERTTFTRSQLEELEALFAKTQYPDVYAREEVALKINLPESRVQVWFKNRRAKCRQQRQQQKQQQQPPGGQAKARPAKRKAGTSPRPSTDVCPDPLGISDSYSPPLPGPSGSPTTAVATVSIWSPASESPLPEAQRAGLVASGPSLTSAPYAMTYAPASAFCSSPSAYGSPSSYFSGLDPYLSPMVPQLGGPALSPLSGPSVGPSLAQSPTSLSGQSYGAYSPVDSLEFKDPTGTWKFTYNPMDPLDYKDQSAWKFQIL
# HSF1, sequence (Q00613 whole entry): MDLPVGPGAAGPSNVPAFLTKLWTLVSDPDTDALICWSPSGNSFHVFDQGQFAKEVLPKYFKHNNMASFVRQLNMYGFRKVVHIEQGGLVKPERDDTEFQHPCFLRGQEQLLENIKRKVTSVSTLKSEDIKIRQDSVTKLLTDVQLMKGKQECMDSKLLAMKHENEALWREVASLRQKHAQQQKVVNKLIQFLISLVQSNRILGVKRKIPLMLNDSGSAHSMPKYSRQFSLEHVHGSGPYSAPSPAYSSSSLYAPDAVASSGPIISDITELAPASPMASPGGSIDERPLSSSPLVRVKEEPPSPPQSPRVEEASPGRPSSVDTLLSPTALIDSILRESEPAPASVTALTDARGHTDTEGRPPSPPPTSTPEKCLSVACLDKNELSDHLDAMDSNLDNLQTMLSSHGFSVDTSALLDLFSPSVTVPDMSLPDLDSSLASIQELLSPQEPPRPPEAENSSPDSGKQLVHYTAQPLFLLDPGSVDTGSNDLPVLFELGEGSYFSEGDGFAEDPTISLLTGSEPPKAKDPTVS
# ETV1, sequence (P50549 whole entry): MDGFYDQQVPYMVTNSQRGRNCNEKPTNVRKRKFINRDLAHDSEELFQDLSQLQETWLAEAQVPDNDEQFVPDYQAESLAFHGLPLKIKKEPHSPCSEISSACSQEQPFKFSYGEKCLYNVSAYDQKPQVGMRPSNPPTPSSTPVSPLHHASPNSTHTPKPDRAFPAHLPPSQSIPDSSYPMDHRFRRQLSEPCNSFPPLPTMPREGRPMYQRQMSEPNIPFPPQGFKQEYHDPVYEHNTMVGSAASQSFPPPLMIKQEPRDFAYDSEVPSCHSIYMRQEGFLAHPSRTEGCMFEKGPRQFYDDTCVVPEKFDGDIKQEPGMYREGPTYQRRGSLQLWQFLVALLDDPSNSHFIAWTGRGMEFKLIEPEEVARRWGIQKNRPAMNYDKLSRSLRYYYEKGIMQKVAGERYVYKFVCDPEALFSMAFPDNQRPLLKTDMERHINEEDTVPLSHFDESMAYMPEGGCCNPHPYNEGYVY
# ELF4, sequence (Q99607 whole entry): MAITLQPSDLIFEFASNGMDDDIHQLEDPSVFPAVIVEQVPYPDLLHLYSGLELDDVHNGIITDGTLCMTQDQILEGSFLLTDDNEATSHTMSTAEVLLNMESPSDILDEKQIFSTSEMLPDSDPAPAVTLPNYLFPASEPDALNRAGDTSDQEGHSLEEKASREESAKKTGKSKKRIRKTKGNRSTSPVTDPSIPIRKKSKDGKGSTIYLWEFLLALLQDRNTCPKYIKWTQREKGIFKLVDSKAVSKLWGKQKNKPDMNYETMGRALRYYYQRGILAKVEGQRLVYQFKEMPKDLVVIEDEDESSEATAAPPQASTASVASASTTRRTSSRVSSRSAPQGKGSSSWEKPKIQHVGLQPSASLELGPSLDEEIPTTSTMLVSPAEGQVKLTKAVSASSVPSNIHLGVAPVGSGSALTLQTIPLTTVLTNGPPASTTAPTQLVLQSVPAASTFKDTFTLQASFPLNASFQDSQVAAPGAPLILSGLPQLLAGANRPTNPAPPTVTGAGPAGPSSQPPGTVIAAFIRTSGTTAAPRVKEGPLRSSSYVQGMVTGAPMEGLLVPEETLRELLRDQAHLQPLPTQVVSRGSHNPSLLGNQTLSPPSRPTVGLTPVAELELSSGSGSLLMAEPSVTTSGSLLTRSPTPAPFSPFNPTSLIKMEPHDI
# ETV5, sequence (P41161 whole entry): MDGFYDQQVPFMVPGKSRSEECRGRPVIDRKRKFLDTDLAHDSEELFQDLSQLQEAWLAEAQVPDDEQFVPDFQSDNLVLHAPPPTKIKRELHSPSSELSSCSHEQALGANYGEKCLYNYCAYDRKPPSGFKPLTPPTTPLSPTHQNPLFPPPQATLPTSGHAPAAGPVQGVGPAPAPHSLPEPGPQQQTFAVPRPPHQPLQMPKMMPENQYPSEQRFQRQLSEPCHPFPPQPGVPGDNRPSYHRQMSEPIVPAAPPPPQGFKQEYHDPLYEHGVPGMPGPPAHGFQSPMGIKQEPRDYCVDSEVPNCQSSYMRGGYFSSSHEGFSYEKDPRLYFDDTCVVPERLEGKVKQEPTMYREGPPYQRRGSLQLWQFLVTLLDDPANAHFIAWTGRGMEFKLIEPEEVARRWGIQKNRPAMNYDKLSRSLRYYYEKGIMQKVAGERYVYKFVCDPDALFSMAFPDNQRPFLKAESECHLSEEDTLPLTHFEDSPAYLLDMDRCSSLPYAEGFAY
sequence,measurement,setting,value
ATTTTT,binding signal,FEV,"1.15 fold enrichment (6-mer frequency, TF over GST control)"
same,binding signal,ETV5,"1.21 fold enrichment (6-mer frequency, TF over GST control)"
same,binding signal,HSF1,"1.31 fold enrichment (6-mer frequency, TF over GST control)"
same,binding signal,SPIC,"1.1 fold enrichment (6-mer frequency, TF over GST control)"
same,binding signal,ELF4,"1.19 fold enrichment (6-mer frequency, TF over GST control)"
same,binding signal,ELK4,"1.31 fold enrichment (6-mer frequency, TF over GST control)"
same,binding signal,ETV2,"1.29 fold enrichment (6-mer frequency, TF over GST control)"
same,binding signal,ELF3,"1.2 fold enrichment (6-mer frequency, TF over GST control)"
same,binding signal,CRX,"1.28 fold enrichment (6-mer frequency, TF over GST control)"
same,binding signal,ETV1,"1.28 fold enrichment (6-mer frequency, TF over GST control)"
